A short description of assay [1]: antimalarial activity against Dd2 strain (AID 2302;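 active = growth inhibition above 50% at the single 2 µM test dose, taken to imply half-maximal potency below 2 µM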;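 note: 0% = DMSO untreated growth and 100% = chloroquine plus artemisinin killed control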). Particulars: P. falciparum Dd2 in RBCs, LDH growth readout, 72 h; at 2 µM; active compounds read high.
Assay [2] is described as follows: human hepatoma cell viability loss – ATP luminescence, cytotoxicity control for P. falciparum antimalarial project, primary screen (AID 2303;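 active = inhibition above 50%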;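 note: 0% = DMSO wells and 100% = digitonin-killed cells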). Particulars: HepG2 viability, 24-48 h, at 10 µM, active compounds read high.
Assay [3] deals with L-lactate dehydrogenase (Plasmodium falciparum (isolate CDC / Honduras)) (UniProt Q27743). Briefly: PfLDH activity inhibition – cell lysate, 3D7 strain, counter-screen for P. falciparum growth inhibition project (AID 2304).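 Note: 0% = vehicle and 100% = reference inhibitor.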 As to conditions: P. falciparum 3D7 crude extract, LDH APAD/NBT absorbance; at 2 µM; active compounds read high.
L-lactate dehydrogenase (Plasmodium falciparum (isolate CDC / Honduras)), sequence (Q27743 whole entry, looked up): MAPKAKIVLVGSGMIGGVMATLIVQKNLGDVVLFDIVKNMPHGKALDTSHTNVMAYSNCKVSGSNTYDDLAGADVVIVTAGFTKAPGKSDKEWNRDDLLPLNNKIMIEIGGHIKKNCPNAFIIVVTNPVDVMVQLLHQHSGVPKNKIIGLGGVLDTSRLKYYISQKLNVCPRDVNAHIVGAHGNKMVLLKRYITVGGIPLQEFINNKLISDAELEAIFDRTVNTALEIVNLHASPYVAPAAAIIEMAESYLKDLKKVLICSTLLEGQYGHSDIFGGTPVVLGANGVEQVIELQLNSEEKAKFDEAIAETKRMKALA
Assay [4] in a line: inhibition of 3D7 malaria parasite growth – strain 3D7 (AID 2306).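 Note: 0% = DMSO wells and 100% = chloroquine plus artemisinin control wells.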 As to conditions: P. falciparum 3D7 erythrocytic growth, LDH absorbance, 72 h; at 2 µM; active compounds read high.
Assay [5] concerns the target Calcium-dependent protein kinase 1 (Plasmodium falciparum (isolate 3D7)) (UniProt P62344). Briefly: PfCDPK1 kinase inhibitors, biochemical, TCAMS library (AID 1159585; cut-off not given, nearly all actives have IC50 up to about 0.98 µM;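 note: inhibitors leave more ATP so luminescence rises with inhibition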). As to conditions: recombinant PfCDPK1, Kinase-Glo ATP depletion luminescence.
Assay [6] addresses Plasmodium falciparum protein kinase 6 (PK6, PF3D7_1337100) (UniProt Q8IDW1). Briefly: PfPK6 kinase inhibitors, biochemical, TCAMS library (AID 1159586). As to conditions: recombinant PfPK6, Kinase-Glo ATP depletion luminescence. On the technique in general: Kinase-Glo reads ATP consumption through a luciferase reaction.
Assay [7] has as its target Protein kinase 7 (PK7), Plasmodium falciparum 3D7 (PF3D7_0213400) (UniProt Q7YTF7). Put plainly: inhibition of Plasmodium PK7 catalytic activity – biochemical, TCAMS antimalarial set, Kinase-Glo luminescence (AID 1159587). Particulars: recombinant PfPK7, Kinase-Glo ATP depletion luminescence.
For assay [8], the target named is Calcium-dependent protein kinase 4 (Plasmodium falciparum (isolate 3D7)) (UniProt Q8IBS5). Put plainly: PfCDPK4 kinase inhibitors, biochemical, TCAMS library (AID 1159588; cut-off not given, nearly all actives have IC50 up to about 0.91 µM). Particulars: recombinant PfCDPK4, Kinase-Glo ATP depletion luminescence.
Calcium-dependent protein kinase 4 (Plasmodium falciparum (isolate 3D7)), sequence (Q8IBS5 whole entry, looked up): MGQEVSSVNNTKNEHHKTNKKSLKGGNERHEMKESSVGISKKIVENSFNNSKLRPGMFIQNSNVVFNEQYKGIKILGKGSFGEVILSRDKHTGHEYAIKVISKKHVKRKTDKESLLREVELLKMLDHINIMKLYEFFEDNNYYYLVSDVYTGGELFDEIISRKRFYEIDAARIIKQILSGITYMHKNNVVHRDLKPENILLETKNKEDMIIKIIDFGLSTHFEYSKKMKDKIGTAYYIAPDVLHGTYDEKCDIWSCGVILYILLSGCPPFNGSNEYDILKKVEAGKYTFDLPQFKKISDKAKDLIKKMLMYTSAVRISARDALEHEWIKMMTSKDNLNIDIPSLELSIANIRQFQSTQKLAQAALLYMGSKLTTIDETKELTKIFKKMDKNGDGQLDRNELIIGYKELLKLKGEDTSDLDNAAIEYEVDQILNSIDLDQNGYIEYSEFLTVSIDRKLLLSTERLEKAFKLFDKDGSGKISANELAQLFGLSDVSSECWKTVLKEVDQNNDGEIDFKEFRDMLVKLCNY

A number with no mark means an inactive call. For some assays here: Results with a measured potency or affinity are listed apart. Calls of active or inactive are those of the source. Unless noted, the rule behind the calls is not given here.

What is called inhibition is the relative decrease from the control value, in per cent.

Calcium-dependent protein kinase 1 (Plasmodium falciparum (isolate 3D7)), sequence (P62344 whole entry, looked up): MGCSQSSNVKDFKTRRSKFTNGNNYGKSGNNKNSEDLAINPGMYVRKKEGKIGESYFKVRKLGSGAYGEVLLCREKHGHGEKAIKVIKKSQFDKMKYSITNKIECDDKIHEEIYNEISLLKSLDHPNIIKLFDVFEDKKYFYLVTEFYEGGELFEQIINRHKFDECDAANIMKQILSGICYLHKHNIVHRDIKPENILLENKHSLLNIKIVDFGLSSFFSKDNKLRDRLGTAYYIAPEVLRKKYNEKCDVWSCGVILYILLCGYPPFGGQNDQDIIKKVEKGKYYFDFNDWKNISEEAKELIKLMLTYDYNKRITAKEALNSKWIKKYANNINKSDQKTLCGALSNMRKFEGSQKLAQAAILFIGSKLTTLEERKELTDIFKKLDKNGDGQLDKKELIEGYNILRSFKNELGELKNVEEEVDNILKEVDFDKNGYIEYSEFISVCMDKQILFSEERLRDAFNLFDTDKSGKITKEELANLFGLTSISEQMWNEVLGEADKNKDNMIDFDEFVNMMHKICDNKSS
Protein kinase 7 (PK7), Plasmodium falciparum 3D7 (PF3D7_0213400), sequence (Q7YTF7 1-343): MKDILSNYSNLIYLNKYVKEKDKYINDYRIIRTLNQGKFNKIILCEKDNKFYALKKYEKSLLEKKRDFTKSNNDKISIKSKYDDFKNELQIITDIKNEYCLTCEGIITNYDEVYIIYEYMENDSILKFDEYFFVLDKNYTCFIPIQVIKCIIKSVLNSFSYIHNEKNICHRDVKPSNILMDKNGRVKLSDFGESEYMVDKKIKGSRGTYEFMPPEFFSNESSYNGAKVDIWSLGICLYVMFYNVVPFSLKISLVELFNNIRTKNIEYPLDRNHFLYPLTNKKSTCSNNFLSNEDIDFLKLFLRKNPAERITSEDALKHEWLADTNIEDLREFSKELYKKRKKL
Plasmodium falciparum protein kinase 6 (PK6, PF3D7_1337100), sequence (Q8IDW1 1-305): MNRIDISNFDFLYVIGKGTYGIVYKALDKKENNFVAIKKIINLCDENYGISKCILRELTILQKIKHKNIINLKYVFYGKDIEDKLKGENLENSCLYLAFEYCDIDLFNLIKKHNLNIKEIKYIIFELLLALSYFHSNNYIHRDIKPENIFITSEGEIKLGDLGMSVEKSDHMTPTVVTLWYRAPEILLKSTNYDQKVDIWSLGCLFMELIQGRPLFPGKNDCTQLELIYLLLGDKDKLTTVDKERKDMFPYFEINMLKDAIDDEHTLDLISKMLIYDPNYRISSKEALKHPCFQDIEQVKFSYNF

As to `CN(CCCCNC(=O)c1ccc(-c2ccccc2)cc1)C1CCc2c(O)cccc2C1` (configuration not stated), the growth inhibition was 21% in assay [1] and 102% (active) in assay [4]. For the same molecule, the inhibition in assay [2] was 24%; in assay [3], 0%. For the same molecule, the result in assay [5], in assay [6], in assay [7] and in assay [8] was inactive.
As to `Nc1ncc(-c2ccc(Cl)c(Cl)c2)c(N)n1`, the results for the growth inhibition in assay [1] and in assay [4] were -2% and 94% (active), respectively. In addition, the inhibition in assay [2] is 65% (active); in assay [3] it was -2%. Further, the outcome in assay [5], in assay [6], in assay [7] and in assay [8] was inactive.
`O=C(Nc1ccc(Cl)cc1)Nc1cccc(CCNCc2ccccc2)c1`: the growth inhibition was 12% in assay [1] and 101% (active) in assay [4]. Besides, the inhibition in assay [2] is 16%; in assay [3], 6%. Moreover, the result in assay [5], in assay [6], in assay [7] and in assay [8] was inactive.
As for `Cc1cc(Nc2ccc(C)c(Cl)c2)n2nc(C(F)(F)F)nc2n1`, the figures for the growth inhibition in assay [1] and in assay [4] were 97% (active) and 98% (active), respectively. Also, the inhibition in assay [2] and in assay [3] was 2% throughout. For the same molecule, the outcome in assay [5], in assay [6], in assay [7] and in assay [8] was inactive.
